PubChem BioAssay AID1159580 (chemical genetic matrix, 2015)
The campaign covered roughly 5,500 compounds. About 2,000 (36%) were called active. Another 18% or so got no clear call; they are omitted. Rule as the data show it: active = normalized growth mostly below about 0.91 (no sharp cut-off); inconclusive = no clear call, values can overlap the other calls; inactive = mostly above about 0.92. Some of the results follow.

Assay: chemical genetic growth profiling, strain panel (AID 1159580);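 also: tested at 20 µM; growth read once vehicle control cultures reached saturation at 30 °C; 1 = growth at the plate median or of vehicle wells; lower values mean less growth of the strain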
Conditions: growth OD

Measured: normalized growth

COc1ccc2c3c([nH]c2c1)C(C)=NCC3
inactive: S. cerevisiae deletion strains, locus YKL009W, strain mrt4, active compounds read low 1.02 | S. cerevisiae deletion strains, locus YKL068W, active compounds read low 0.999 | S. cerevisiae deletion strains, locus YKL085W, strain MDH1 (second series), active compounds read low 0.996 | S. cerevisiae deletion strains, locus YKL085W, strain MDH1, active compounds read low 0.996 | S. cerevisiae deletion strains, locus YKL160W, strain elf1, active compounds read low 1.01 | S. cerevisiae deletion strains, locus YKL190W, strain CNB1, active compounds read low 1.01 | S. cerevisiae deletion strains, locus YKR001C, strain vps1, active compounds read low 0.975 | S. cerevisiae deletion strains, locus YKR026C, strain gcn3, active compounds read low 1.01 | S. cerevisiae deletion strains, locus YKR091W, strain srl3, active compounds read low 0.999 | S. cerevisiae deletion strains, locus YLL001W, strain dnm1, active compounds read low 1.01 | S. cerevisiae deletion strains, locus YLL026W, active compounds read low 0.987 | S. cerevisiae deletion strains, locus YLL041C, strain sdh2, active compounds read low 1.01 | S. cerevisiae deletion strains, locus YLR027C, strain aat2, active compounds read low 1 | S. cerevisiae deletion strains, locus YLR039C, strain RIC1, active compounds read low 1.02 | S. cerevisiae deletion strains, locus YLR058C, strain SHM2, active compounds read low 1.01 | S. cerevisiae deletion strains, locus YLR102C, strain apc9, active compounds read low 0.987 | S. cerevisiae deletion strains, locus YLR113W, strain HOG1, active compounds read low 0.993 | S. cerevisiae deletion strains, locus YLR221C, strain rsa3, active compounds read low 1 | S. cerevisiae deletion strains, locus YLR258W, strain gsy2, active compounds read low 0.999 | S. cerevisiae deletion strains, locus YLR262C, strain YPT6 (second series), active compounds read low 0.983 | S. cerevisiae deletion strains, locus YLR262C, strain YPT6, active compounds read low 1.03 | S. cerevisiae deletion strains, locus YLR268W, strain sec22, active compounds read low 0.979 | S. cerevisiae deletion strains, locus YLR320W, strain mms22, active compounds read low 0.988 | S. cerevisiae deletion strains, locus YLR330W, strain CHS5, active compounds read low 1 | S. cerevisiae deletion strains, locus YLR342W, strain FKS1 (second series), active compounds read low 1.01 | S. cerevisiae deletion strains, locus YLR342W, strain FKS1, active compounds read low 0.972 | S. cerevisiae deletion strains, locus YLR357W, strain rsc2, active compounds read low 0.991 | S. cerevisiae deletion strains, locus YLR370C, strain arc18, active compounds read low 1 | S. cerevisiae deletion strains, locus YLR371W, strain rom2, active compounds read low 0.976 | S. cerevisiae deletion strains, locus YLR384C, strain iki3, active compounds read low 1 | S. cerevisiae deletion strains, locus YLR418C, strain cdc73, active compounds read low 0.98 | S. cerevisiae deletion strains, locus YML016C, strain PPZ1, active compounds read low 1 | S. cerevisiae deletion strains, locus YML032C, strain rad52, active compounds read low 0.993 | S. cerevisiae deletion strains, locus YML120C, strain ndi1, active compounds read low 0.986 | S. cerevisiae deletion strains, locus YML124C, strain tub3, active compounds read low 0.987 | S. cerevisiae deletion strains, locus YMR058W, strain fet3, active compounds read low 1.02 | S. cerevisiae deletion strains, locus YMR078C, strain ctf18, active compounds read low 0.996 | S. cerevisiae deletion strains, locus YMR125W, strain sto1, active compounds read low 1 | S. cerevisiae deletion strains, locus YMR129W, active compounds read low 0.981 | S. cerevisiae deletion strains, locus YMR205C, strain PFK2, active compounds read low 1.01 | S. cerevisiae deletion strains, locus YMR223W, strain ubp8, active compounds read low 0.99 | S. cerevisiae deletion strains, locus YMR231W, strain pep5, active compounds read low 0.999 | S. cerevisiae deletion strains, locus YMR263W, strain SAP30, active compounds read low 1.01 | S. cerevisiae deletion strains, locus YMR307W, strain GAS1, active compounds read low 1.04 | S. cerevisiae deletion strains, locus YNL067W, strain RPL9B, active compounds read low 0.999 | S. cerevisiae deletion strains, locus YNL071W, strain lat1, active compounds read low 1 | S. cerevisiae deletion strains, locus YNL128W, strain TEP1, active compounds read low 1.01 | S. cerevisiae deletion strains, locus YNL153C, strain GIM3, active compounds read low 0.997 | S. cerevisiae deletion strains, locus YNL183C, strain NPR1, active compounds read low 0.934 | S. cerevisiae deletion strains, locus YNL209W, strain ssb2, active compounds read low 1 | S. cerevisiae deletion strains, locus YNL233W, strain BNI4, active compounds read low 0.999 | S. cerevisiae deletion strains, locus YNL248C, strain rpa49, active compounds read low 1 | S. cerevisiae deletion strains, locus YNL250W, strain rad50, active compounds read low 0.983 | S. cerevisiae deletion strains, locus YNL271C, strain bni1, active compounds read low 0.984 | S. cerevisiae deletion strains, locus YNL298W, strain CLA4, active compounds read low 0.971 | S. cerevisiae deletion strains, locus YNL307C, strain MCK1, active compounds read low 0.987 | S. cerevisiae deletion strains, locus YNL322C, strain KRE1 (second series), active compounds read low 1 | S. cerevisiae deletion strains, locus YNL322C, strain KRE1, active compounds read low 1.01 | S. cerevisiae deletion strains, locus YNR049C, strain mso1, active compounds read low 0.999 | S. cerevisiae deletion strains, locus YNR052C, strain pop2, active compounds read low 0.989 | S. cerevisiae deletion strains, locus YOL006C, strain TOP1, active compounds read low 1.02 | S. cerevisiae deletion strains, locus YOL012C, strain htz1 0.706 | S. cerevisiae deletion strains, locus YOL147C, strain pex11, active compounds read low 0.99 | S. cerevisiae deletion strains, locus YOR001W, strain rrp6, active compounds read low 1.01 | S. cerevisiae deletion strains, locus YOR061W, strain CKA2, active compounds read low 1 | S. cerevisiae deletion strains, locus YOR069W, strain VPS5, active compounds read low 1.01 | S. cerevisiae deletion strains, locus YOR070C, strain gyp1, active compounds read low 0.991 | S. cerevisiae deletion strains, locus YOR080W, strain dia2, active compounds read low 0.997 | S. cerevisiae deletion strains, locus YOR083W, strain WHI5, active compounds read low 0.991 | S. cerevisiae deletion strains, locus YOR106W, strain vam3, active compounds read low 1.01 | S. cerevisiae deletion strains, locus YOR136W, strain idh2, active compounds read low 0.983 | S. cerevisiae deletion strains, locus YOR144C, strain elg1, active compounds read low 0.983 | S. cerevisiae deletion strains, locus YOR184W, strain ser1, active compounds read low 0.994 | S. cerevisiae deletion strains, locus YOR231W, strain MKK1, active compounds read low 0.987 | S. cerevisiae deletion strains, locus YOR265W, strain rbl2, active compounds read low 1 | S. cerevisiae deletion strains, locus YOR270C, strain vph1, active compounds read low 0.997 | S. cerevisiae deletion strains, locus YOR290C, strain snf2, active compounds read low 1.01 | S. cerevisiae deletion strains, locus YOR316C, strain cot1, active compounds read low 0.987 | S. cerevisiae deletion strains, locus YPL051W, strain arl3, active compounds read low 0.999 | S. cerevisiae deletion strains, locus YPL055C, strain LGE1, active compounds read low 1.03 | S. cerevisiae deletion strains, locus YPL078C, strain atp4, active compounds read low 1 | S. cerevisiae deletion strains, locus YPL106C, strain sse1, active compounds read low 0.991 | S. cerevisiae deletion strains, locus YPL240C, strain hsp82, active compounds read low 0.996 | S. cerevisiae deletion strains, locus YPL241C, strain CIN2, active compounds read low 1 | S. cerevisiae deletion strains, locus YPL256C, strain CLN2, active compounds read low 0.976 | S. cerevisiae deletion strains, locus YPR119W, strain clb2, active compounds read low 0.995 | S. cerevisiae deletion strains, locus YPR141C, strain kar3, active compounds read low 0.984 | S. cerevisiae deletion strains, locus YPR163C, strain tif3, active compounds read low 0.99 | S. cerevisiae deletion strains, locus YPR167C, strain met16, active compounds read low 0.991 | S. cerevisiae deletion strains, strain wtn01, active compounds read low 0.977 | S. cerevisiae strains, strain wild type, active compounds read low 1.01
